Screening results as filed in PubChem.
Sampled rows, rich in hits. Any-hit rate of the full collection: about 21%.
RORg inh = ROR gamma (mouse) transcription inhibition; 5.4% of 310,000 active; AID 2551; Drosophila S2 Gal4-RORgamma UAS-luciferase reporter, 20 h; Potency, µM (series often up to 53.6 µM), for inactives: top-dose activity change, negative = inhibition, hits mostly inhibitors; P51450; also: potency is read from the fitted curve at half-maximal effect; nearly all actives have a fitted effect of over 60% in size
Target sequence (P51450 whole entry, looked up, the tested form may be a part): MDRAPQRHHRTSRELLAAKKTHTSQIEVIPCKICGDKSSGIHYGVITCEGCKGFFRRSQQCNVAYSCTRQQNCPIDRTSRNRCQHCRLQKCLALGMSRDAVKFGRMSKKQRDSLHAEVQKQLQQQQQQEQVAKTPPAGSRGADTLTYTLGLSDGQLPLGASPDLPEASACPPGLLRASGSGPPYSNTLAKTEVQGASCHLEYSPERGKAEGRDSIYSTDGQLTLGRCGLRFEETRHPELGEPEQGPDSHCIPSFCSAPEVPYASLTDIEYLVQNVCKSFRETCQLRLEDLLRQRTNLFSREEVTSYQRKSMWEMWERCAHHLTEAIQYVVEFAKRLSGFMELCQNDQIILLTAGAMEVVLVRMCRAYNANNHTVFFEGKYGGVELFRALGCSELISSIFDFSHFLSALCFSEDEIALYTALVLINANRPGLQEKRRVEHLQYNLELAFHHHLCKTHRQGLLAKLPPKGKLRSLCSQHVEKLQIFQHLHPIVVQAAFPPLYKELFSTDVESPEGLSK
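In this cell-based reporter format, copper sulfate (700 uM final) drives Gal4–ROR gamma fusion expression from a metallothionein promoter in Drosophila Schneider cells; compounds preincubated 1 hr, reporter read after 20 hr at ambient temperature.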
IL-1B inflam inh = inhibitors of inflammasome signaling (IL-1 beta secretion); THP-1 LPS/ATP IL-1B secretion, AlphaLISA, 16 h; active compounds read low; activity change, % at 57.5 µM; 4.7% of 360,000 active; AID 743279; in the data active = activity change below about -50%; inconclusive = mostly about -30% to -49%
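THP-1 cells pretreated 1 hr with compounds (up to 57.5 uM final), then stimulated with LPS (250 ng/mL final) plus ATP (1.25 mM final); secreted IL-1B measured by AlphaLISA after 16 hr, decreased signal indicating inhibition.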
Gal4-VP16 FLuc = Gal4-VP16 reporter inhibition counter-screen; Drosophila S2 Gal4-VP16 UAS-luciferase, luminescence, 20 h; Potency, µM (series often up to 53.6 µM), inactives show at the top dose activity, negative = inhibition, actives largely listed as inhibitors; 3.5% of 310,000 active;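 also: Gal4-VP16 expression switched on by copper sulfate through the metallothionein promoter; potency is read from the fitted curve at half-maximal effect; nearly all actives have a fitted effect of over 50% in size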
ELG1 repair inh = blocks ELG1-dependent DNA repair in HEK293T cells; HEK293T ELG1-luciferase reporter, luminescence, 16 h; DNA damage induced by 5-fluorouridine; Potency, µM (top dose mostly 46.1 µM), inactives show at the top dose activity change, negative = inhibition, most hits filed as inhibitors; 2.3% of 330,000 active; AID 504467; also: potency is read from the fitted curve at half-maximal effect; nearly all actives have a fitted effect of over 55% in size
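Step one: seed 2,000 cells per well. Step two: pin-transfer compound or DMSO alongside 5-fluorouridine. Step three: incubate 16 hr, 37 °C, 5% CO2. Step four: add ONE-Glo, wait 30 min, read luminescence.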
TDP1 cell noCPT = qHTS for Inhibitors of human tyrosyl-DNA phosphodiesterase 1 (TDP1): qHTS in cells in absence of CPT; DT40 Tdp1-/- hTDP1 cells, no CPT, ATP luminescence, 48 h; Potency, µM (series often up to 46.2 µM), without a hit: at the top dose activity change, negative = growth inhibition, most hits filed as inhibitors; 15% of 420,000 active; AID 686978, 2013; also: potency is read from the fitted curve at half-maximal effect; nearly all actives have a fitted effect of over 55% in size
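Compound effects on proliferation are scored in DT40 Tdp1-/-;hTDP1 cells in the absence of CPT. ATP levels (CellTiter-Glo luminescence) are recorded after a ≥48 hr, 37 °C incubation.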
DT40 TDP1 CPT = growth inhibition of DT40 Tdp1-/-;hTDP1 cells with camptothecin (screen for TDP1 inhibitors); 12% of 420,000 active; chicken DT40 Tdp1-/-;hTDP1 cells + 20 nM CPT, ATP luminescence, 48 h; Potency, µM (highest dose often 46.2 µM), without a hit: at the highest dose activity change, negative = growth inhibition, usual class: inhibitors; also: potency is read from the fitted curve at half-maximal effect; nearly all actives have a fitted effect of over 55% in size
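Chicken DT40 Tdp1-/- cells complemented with human TDP1, 400 cells/well, exposed to compounds plus 20 nM camptothecin for at least 48 h at 37 C; viability read as ATP content by CellTiter-Glo luminescence.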
Starred values were filed as active, the others as inactive; [ ] = remark or other dose. Unless noted, calls follow the shape of the dose curve; as a rule, active = well fitted curve in the direction sought with a large enough effect; inconclusive = small, poorly fitted or top-dose-only effect, or another doubt; inactive = no such curve, though single readings can be large; an effect the other way counts as inactive or inconclusive. % is scaled to controls: 0 for no effect and ±100 for the full control effect.

How did CCCN=C1N(CC)C[C@@H]2[C@@H]3C(=O)N(Cc4ccccc4)C(=O)[C@@H]3[C@](Cc3ccccc3)(C(=O)OC)N12 do in these assays?
IL-1B inflam inh: -9; ELG1 repair inh: 2%; TDP1 cell noCPT: -12%; DT40 TDP1 CPT: -1%

How did C=C1C[C@H](OC(=O)C(C)(O)CCl)C2C(=C)C(=O)O[C@@H]2C2C1C[C@H](O)[C@]2(O)CCl (stereo partly drawn) do in these assays?
RORg inh: inconclusive; Gal4-VP16 FLuc: inconclusive; TDP1 cell noCPT: 0.82µM*; DT40 TDP1 CPT: 1.5µM*

What do the screens show for `COc1ccc(/C=N/NC(=S)Nc2ccccc2)cc1COc1ccc(F)cc1`?
RORg inh: 0.35µM*; IL-1B inflam inh: 4; Gal4-VP16 FLuc: 0.89µM*; ELG1 repair inh: 28%; TDP1 cell noCPT: -104%; DT40 TDP1 CPT: 1%

Results for CCCCN(C)CCNC(=O)c1ccc2c(=O)n(CCc3ccccc3)c(=O)[nH]c2c1 ?
TDP1 cell noCPT: 23µM*; DT40 TDP1 CPT: 13µM*

How did CCNC(=S)NNC(=O)c1csc(CC)c1 do in these assays?
RORg inh: 4.5µM*; IL-1B inflam inh: -25; Gal4-VP16 FLuc: -23%; ELG1 repair inh: 0%; TDP1 cell noCPT: -24%; DT40 TDP1 CPT: -3%

Results for Cc1c(C)c2ccc(OCC(=O)NCCN3CCOCC3)c(C)c2oc1=O ?
RORg inh: 0%; IL-1B inflam inh: 0; Gal4-VP16 FLuc: -11%; ELG1 repair inh: inconclusive; TDP1 cell noCPT: 2%; DT40 TDP1 CPT: 7%

How did CCn1c(=N)c(C(=O)NCC2CCCO2)cc2c(=O)n3cc(C)ccc3nc21 (stereo not drawn) do in these assays?
TDP1 cell noCPT: -1%; DT40 TDP1 CPT: -2%

What do the screens show for `CN1CCC(N(C)S(=O)(=O)c2ccc(NC(=O)COc3ccc(Br)cc3Cl)cc2)CC1`?
IL-1B inflam inh: -63*; ELG1 repair inh: -7%; TDP1 cell noCPT: 16µM*; DT40 TDP1 CPT: 26µM*

What do the screens show for `CC(C)(C(=O)N1CCC1(C)C(=O)NS(=O)(=O)c1ccc(C#N)cc1)c1ccccc1` (stereo not drawn)?
IL-1B inflam inh: 11; TDP1 cell noCPT: -17%; DT40 TDP1 CPT: -17%

How did CCCNC(=O)c1cc2n(n1)CCCN(Cc1ccc(F)cc1)C2=O do in these assays?
TDP1 cell noCPT: 4%; DT40 TDP1 CPT: 0%

Results for CC(C)OC(=O)c1cccnc1SCC(=O)Nc1ccc(C(F)(F)F)cc1Cl ?
TDP1 cell noCPT: -22%; DT40 TDP1 CPT: -28%

How did O=[N+]([O-])/C(C(Cl)=C(Cl)Cl)=C(/Sc1ccccc1)N1CCCCC1 do in these assays?
RORg inh: 44%; IL-1B inflam inh: -89*; Gal4-VP16 FLuc: 6%; ELG1 repair inh: inconclusive; TDP1 cell noCPT: 13µM*; DT40 TDP1 CPT: inconclusive

How did CC1CCc2c(sc3ncn(CC(=O)N4CCCCC4)c(=O)c23)C1 (stereo not drawn) do in these assays?
RORg inh: 15%; IL-1B inflam inh: 5; Gal4-VP16 FLuc: 5%; ELG1 repair inh: 2%; TDP1 cell noCPT: inconclusive; DT40 TDP1 CPT: -23%

What do the screens show for `COc1ccc(/C=N/NC(=O)c2cccc([N+](=O)[O-])c2)c2ccccc12`?
RORg inh: inconclusive; IL-1B inflam inh: 37; Gal4-VP16 FLuc: inconclusive; ELG1 repair inh: 16%; TDP1 cell noCPT: inconclusive; DT40 TDP1 CPT: inconclusive

How did N#Cc1cc2c(nc1SCc1ccncc1)CCC2 do in these assays?
RORg inh: inconclusive; IL-1B inflam inh: inconclusive; Gal4-VP16 FLuc: inconclusive; ELG1 repair inh: inconclusive; TDP1 cell noCPT: inconclusive; DT40 TDP1 CPT: 18µM*

What do the screens show for `COc1ccc(NC2=CC(c3ccc(OC)cc3)N(c3ccc(OC)cc3)C2=O)cc1` (stereo not drawn)?
RORg inh: 26%; IL-1B inflam inh: -2; Gal4-VP16 FLuc: -11%[10 µM]; ELG1 repair inh: -7%; TDP1 cell noCPT: -27%; DT40 TDP1 CPT: -22%

What do the screens show for `COCCc1nn2c(=O)cc(COC(=O)COc3ccc(F)cc3)nc2s1`?
TDP1 cell noCPT: -5%; DT40 TDP1 CPT: 1%

How did COC(=O)c1ccc(NC(=O)N(c2ccccc2)c2ccccc2)cc1 do in these assays?
RORg inh: -10%; IL-1B inflam inh: -4; Gal4-VP16 FLuc: 0%; ELG1 repair inh: -4%; TDP1 cell noCPT: inconclusive; DT40 TDP1 CPT: -3%

Results for CN(C)C(=O)c1ccc(-c2cc(Nc3ccccc3)ncn2)cc1 ?
RORg inh: 19%; Gal4-VP16 FLuc: -8%; TDP1 cell noCPT: -29%; DT40 TDP1 CPT: inconclusive

What do the screens show for `COc1cc(CNC(C)c2ccccc2)cc(Cl)c1OCC(=O)Nc1ccccc1` (stereo not drawn)?
RORg inh: -12%; IL-1B inflam inh: 0; Gal4-VP16 FLuc: inconclusive; ELG1 repair inh: -26%; TDP1 cell noCPT: 26µM*; DT40 TDP1 CPT: 9.2µM*

What do the screens show for `CCOC(=O)C1=C(C)NC2=C(C(=O)c3ccccc32)C1c1cccnc1` (stereo not drawn)?
RORg inh: -15%; IL-1B inflam inh: -10; Gal4-VP16 FLuc: -2%; ELG1 repair inh: inconclusive; TDP1 cell noCPT: inconclusive; DT40 TDP1 CPT: inconclusive

Results for O=C(NCc1ccccc1Cl)c1ccc2sc([C@@H]3O[C@H](CO)[C@H](O)[C@H](O)[C@H]3O)nc2c1 ?
IL-1B inflam inh: 11; TDP1 cell noCPT: 1%; DT40 TDP1 CPT: -1%

How did C=C1c2ccccc2O[C@H](C(=O)OCC)C1OC (mixture of isomers) do in these assays?
RORg inh: 1%[96.6 µM]; Gal4-VP16 FLuc: 10%[96.6 µM]

How did O=C1CSC(=S)N1/N=C/c1cccnc1 do in these assays?
RORg inh: -44%; IL-1B inflam inh: -4; Gal4-VP16 FLuc: -27%; ELG1 repair inh: -25%; TDP1 cell noCPT: inconclusive; DT40 TDP1 CPT: 15µM*

How did CC1=C(C#N)c2nc(N)c(C#N)c(C)c2/C1=C\c1ccc(-c2ccccc2C(=O)O)o1 do in these assays?
RORg inh: -17%; IL-1B inflam inh: -88*; Gal4-VP16 FLuc: 2%; ELG1 repair inh: 8.2µM*; TDP1 cell noCPT: -6%; DT40 TDP1 CPT: -6%
